# Measured values reported in the supplement of paper PMC10849652.
# Of roughly 8,800 targets only a part is listed; those with a hit were picked by preference. About 0.5% of all pairs of compound and target were hits. A number with no mark means an inactive call.
# How the values were obtained:
# Assay in all cases: log2 fold change, soluble protein after heating vs DMSO (PISA); higher = thermal stabilisation; K562 lysate, 10 uM; active = over 0.2 and 3.5 SD of the protein, either way, in both replicates (recomputed)
# lapatinib = compound: CS(=O)(=O)CCNCc1ccc(-c2ccc3ncnc(Nc4ccc(OCc5cccc(F)c5)c(Cl)c4)c3c2)o1 [lapatinib]
# Summary of the method: (§1)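 Dounce homogenisation of K562 pellets in PBS pH 7.4 with 1 mM MgCl2 produced a crude extract, used at 1 mg/mL protein. Exposure to 10 μM compound lasted 30 min, and aliquots were then heated for 3 min across 48°C-58°C, pooled and brought to 0.5% NP-40 at 4°C. The supernatant after 21,000xg for 90 min was quantified by TMTpro 16plex LC-MS/MS with channel sums equalised. Duplicate values are given as log-two fold change in thermal stability relative to solvent controls.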
# pictilisib = compound: CS(=O)(=O)N1CCN(Cc2cc3nc(-c4cccc5[nH]ncc45)nc(N4CCOCC4)c3s2)CC1 [pictilisib]
# Summary of the method: as §1
# crizotinib = compound: C[C@@H](Oc1cc(-c2cnn(C3CCNCC3)c2)cnc1N)c1c(Cl)ccc(F)c1Cl [crizotinib]
# Summary of the method: as §1
# [1] = compound: C[C@H](C1=CC=C(C=C1)C(=O)NC2=C3C=CNC3=NC=C2)N
# Summary of the method: as §1
# duvelisib = compound: C[C@H](Nc1ncnc2nc[nH]c12)c1cc2cccc(Cl)c2c(=O)n1-c1ccccc1 [duvelisib]
# Summary of the method: as §1
# gandotinib = compound: Cc1cc(Nc2cc(CN3CCOCC3)c3nc(C)c(Cc4ccc(Cl)cc4F)n3n2)n[nH]1 [gandotinib]
# Summary of the method: as §1
# tozasertib = compound: Cc1cc(Nc2cc(N3CCN(C)CC3)nc(Sc3ccc(NC(=O)C4CC4)cc3)n2)n[nH]1 [tozasertib]
# Summary of the method: as §1
# doramapimod = compound: Cc1ccc(-n2nc(C(C)(C)C)cc2NC(=O)Nc2ccc(OCCN3CCOCC3)c3ccccc23)cc1 [doramapimod]
# Summary of the method: as §1
# bafetinib = compound: Cc1ccc(NC(=O)c2ccc(CN3CC[C@H](N(C)C)C3)c(C(F)(F)F)c2)cc1Nc1nccc(-c2cncnc2)n1 [bafetinib]
# Summary of the method: as §1
# [2] = compound: Cc1cccc(CC(=O)N2CCc3c2ccc(-c2cn(C)c4ncnc(N)c24)c3F)n1
# Summary of the method: as §1
# nilotinib = compound: Cc1cn(-c2cc(NC(=O)c3ccc(C)c(Nc4nccc(-c5cccnc5)n4)c3)cc(C(F)(F)F)c2)cn1 [nilotinib]
# Summary of the method: as §1
# [3] = compound: Cc1nc(Nc2n[nH]c3c2CN(C(=O)N[C@H](CN(C)C)c2ccccc2)C3(C)C)c2sccc2n1
# Summary of the method: as §1
# dasatinib = compound: Cc1nc(Nc2ncc(C(=O)Nc3c(C)cccc3Cl)s2)cc(N2CCN(CCO)CC2)n1 [dasatinib]
# Summary of the method: as §1
# [4] = compound: Cc1ncc(-c2ccnc(Nc3ccc(S(C)(=O)=O)cc3)n2)n1C(C)C
# Summary of the method: as §1
# [5] = compound: Cn1cc(-c2ccc3c(c2)CCN3C(=O)Cc2cccc(C(F)(F)F)c2)c2c(N)ncnc21
# Summary of the method: as §1
# quisinostat = compound: Cn1cc(CNCC2CCN(c3ncc(C(=O)NO)cn3)CC2)c2ccccc21 [quisinostat]
# Summary of the method: as §1
# tipifarnib = compound: Cn1cncc1[C@@](N)(c1ccc(Cl)cc1)c1ccc2c(c1)c(-c1cccc(Cl)c1)cc(=O)n2C [tipifarnib]
# Summary of the method: as §1
# [6] = compound: NC(=O)Nc1cc(-c2cccc(F)c2)sc1C(=O)N[C@H]1CCCNC1
# Summary of the method: as §1
# [7] = compound: NC(=O)c1cnc(N[C@@H]2CCCC[C@@H]2N)nc1Nc1cccc(-n2nccn2)c1
# Summary of the method: as §1
# [8] = compound: NC1(c2ccc(-c3nc4ccn5c(=O)[nH]nc5c4cc3-c3ccccc3)cc2)CCC1
# Summary of the method: as §1
# Sequence of UniProt Q9NXJ5 (Q9NXJ5 whole entry, looked up): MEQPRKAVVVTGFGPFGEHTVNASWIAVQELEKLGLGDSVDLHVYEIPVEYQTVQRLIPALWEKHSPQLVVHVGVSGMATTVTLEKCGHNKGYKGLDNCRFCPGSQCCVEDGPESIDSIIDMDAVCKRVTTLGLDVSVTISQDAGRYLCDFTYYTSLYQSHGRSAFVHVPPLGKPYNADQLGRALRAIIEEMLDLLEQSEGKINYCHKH
# Sequence of UniProt Q9BZE2 (Q9BZE2 whole entry, looked up): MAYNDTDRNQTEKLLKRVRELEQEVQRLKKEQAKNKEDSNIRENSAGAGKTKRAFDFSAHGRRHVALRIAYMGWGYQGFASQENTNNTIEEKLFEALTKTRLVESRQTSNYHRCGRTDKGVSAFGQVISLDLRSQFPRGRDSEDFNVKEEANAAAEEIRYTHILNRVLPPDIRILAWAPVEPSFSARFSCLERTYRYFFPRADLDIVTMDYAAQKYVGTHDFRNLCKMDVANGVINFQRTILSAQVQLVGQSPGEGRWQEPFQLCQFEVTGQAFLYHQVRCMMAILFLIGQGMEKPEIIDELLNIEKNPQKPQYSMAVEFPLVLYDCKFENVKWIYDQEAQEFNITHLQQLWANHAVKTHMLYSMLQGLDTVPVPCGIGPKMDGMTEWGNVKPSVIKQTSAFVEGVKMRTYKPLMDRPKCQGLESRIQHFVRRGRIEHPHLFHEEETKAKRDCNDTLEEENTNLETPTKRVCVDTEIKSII
# Sequence of UniProt Q8WUM4 (Q8WUM4 whole entry, looked up): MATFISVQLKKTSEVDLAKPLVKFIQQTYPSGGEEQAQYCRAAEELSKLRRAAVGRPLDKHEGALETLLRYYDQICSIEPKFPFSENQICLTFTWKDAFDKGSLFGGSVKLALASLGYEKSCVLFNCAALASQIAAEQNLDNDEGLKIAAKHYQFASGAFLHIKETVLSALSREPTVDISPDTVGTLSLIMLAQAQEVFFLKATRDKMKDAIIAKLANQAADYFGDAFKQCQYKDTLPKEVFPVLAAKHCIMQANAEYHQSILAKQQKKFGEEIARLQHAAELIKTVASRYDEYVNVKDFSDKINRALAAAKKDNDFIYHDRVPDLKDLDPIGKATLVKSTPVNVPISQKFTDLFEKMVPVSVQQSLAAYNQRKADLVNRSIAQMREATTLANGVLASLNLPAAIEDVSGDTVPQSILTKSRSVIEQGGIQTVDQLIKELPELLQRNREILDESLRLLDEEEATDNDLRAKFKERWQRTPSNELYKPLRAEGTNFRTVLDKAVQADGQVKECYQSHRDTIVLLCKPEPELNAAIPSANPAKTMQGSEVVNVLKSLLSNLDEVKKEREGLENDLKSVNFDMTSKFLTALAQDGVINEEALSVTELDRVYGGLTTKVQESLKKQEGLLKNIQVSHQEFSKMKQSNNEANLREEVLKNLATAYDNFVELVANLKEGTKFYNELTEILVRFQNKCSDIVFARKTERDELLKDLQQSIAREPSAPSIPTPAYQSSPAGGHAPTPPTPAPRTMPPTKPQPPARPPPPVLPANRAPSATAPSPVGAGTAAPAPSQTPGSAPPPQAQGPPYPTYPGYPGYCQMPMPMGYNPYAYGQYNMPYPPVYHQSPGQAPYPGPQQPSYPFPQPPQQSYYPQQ
# Sequence of UniProt P42338 (P42338 whole entry, looked up): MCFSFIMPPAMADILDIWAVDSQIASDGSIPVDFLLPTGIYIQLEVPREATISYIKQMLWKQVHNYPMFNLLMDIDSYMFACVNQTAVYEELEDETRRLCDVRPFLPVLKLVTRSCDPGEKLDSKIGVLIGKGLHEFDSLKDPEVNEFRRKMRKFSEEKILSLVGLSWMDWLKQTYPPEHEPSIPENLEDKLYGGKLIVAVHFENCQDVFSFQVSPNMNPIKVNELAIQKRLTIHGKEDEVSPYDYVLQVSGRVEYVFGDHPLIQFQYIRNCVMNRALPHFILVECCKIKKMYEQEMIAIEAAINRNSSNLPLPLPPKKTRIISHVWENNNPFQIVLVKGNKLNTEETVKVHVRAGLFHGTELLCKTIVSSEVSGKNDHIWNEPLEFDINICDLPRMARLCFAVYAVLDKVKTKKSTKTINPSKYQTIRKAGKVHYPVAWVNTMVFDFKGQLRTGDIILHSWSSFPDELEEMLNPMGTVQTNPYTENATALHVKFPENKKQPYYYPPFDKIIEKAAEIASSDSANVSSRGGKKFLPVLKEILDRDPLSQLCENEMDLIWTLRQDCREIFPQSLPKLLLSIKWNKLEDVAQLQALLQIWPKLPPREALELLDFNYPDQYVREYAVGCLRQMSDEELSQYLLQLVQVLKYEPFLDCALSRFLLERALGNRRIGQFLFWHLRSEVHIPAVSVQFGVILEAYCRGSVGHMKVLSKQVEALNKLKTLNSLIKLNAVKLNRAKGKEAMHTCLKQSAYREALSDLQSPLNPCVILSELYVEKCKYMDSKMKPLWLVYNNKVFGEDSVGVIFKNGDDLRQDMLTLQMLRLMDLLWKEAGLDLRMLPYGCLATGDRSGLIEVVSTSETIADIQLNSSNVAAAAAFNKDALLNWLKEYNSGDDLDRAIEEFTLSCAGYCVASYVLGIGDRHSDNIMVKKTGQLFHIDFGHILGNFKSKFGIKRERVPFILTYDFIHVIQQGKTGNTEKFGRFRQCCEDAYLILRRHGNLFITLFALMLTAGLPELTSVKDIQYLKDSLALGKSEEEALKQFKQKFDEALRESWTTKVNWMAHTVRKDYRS
# Sequence of UniProt P54278 (P54278 whole entry, looked up): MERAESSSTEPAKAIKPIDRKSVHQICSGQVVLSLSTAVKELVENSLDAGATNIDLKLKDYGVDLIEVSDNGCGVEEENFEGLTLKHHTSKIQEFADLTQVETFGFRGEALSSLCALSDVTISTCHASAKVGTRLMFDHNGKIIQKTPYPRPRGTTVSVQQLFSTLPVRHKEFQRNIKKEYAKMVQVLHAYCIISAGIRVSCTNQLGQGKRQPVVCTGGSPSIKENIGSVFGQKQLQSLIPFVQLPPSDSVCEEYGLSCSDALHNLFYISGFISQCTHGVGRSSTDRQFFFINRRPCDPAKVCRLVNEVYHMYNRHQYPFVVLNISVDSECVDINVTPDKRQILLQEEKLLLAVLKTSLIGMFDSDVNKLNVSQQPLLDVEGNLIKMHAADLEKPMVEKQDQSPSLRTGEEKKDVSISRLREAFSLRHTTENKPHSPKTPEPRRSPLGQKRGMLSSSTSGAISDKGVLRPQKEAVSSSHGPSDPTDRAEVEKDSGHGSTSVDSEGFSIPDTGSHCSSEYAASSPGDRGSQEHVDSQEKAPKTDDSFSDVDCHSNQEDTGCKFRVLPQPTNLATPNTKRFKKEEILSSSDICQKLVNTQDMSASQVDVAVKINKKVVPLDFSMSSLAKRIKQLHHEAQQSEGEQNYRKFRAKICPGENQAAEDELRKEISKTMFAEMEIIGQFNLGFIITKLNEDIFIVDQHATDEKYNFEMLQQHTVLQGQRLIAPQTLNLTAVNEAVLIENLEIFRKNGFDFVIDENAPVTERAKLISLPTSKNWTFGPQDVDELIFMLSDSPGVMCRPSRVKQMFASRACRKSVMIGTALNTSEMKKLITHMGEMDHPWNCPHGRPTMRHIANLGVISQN
# Sequence of UniProt P18031 (P18031 whole entry, looked up): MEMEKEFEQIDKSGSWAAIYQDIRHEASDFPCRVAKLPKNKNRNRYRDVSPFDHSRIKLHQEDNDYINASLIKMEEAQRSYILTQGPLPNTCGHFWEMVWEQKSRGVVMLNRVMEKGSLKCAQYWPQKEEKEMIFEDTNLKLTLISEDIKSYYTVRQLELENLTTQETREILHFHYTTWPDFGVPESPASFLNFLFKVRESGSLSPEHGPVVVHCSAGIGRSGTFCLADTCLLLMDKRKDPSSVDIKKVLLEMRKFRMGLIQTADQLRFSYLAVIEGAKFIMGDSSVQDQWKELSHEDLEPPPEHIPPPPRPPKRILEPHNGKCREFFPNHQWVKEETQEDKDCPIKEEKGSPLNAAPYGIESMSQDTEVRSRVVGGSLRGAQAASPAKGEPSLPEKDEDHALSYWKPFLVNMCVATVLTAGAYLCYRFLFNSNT
# Sequence of UniProt P17706 (P17706 whole entry, looked up): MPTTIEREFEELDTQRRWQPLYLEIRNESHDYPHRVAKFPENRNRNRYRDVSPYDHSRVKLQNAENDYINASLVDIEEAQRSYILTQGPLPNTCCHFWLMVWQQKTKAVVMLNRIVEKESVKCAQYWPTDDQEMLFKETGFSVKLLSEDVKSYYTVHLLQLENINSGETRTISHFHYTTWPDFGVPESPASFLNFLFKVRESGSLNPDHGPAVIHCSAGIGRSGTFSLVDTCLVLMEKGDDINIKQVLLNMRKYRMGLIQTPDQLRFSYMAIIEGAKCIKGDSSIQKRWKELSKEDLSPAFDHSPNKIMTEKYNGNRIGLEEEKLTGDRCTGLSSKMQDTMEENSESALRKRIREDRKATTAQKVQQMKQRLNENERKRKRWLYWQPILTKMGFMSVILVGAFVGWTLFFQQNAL
# Sequence of UniProt P13861 (P13861 whole entry, looked up): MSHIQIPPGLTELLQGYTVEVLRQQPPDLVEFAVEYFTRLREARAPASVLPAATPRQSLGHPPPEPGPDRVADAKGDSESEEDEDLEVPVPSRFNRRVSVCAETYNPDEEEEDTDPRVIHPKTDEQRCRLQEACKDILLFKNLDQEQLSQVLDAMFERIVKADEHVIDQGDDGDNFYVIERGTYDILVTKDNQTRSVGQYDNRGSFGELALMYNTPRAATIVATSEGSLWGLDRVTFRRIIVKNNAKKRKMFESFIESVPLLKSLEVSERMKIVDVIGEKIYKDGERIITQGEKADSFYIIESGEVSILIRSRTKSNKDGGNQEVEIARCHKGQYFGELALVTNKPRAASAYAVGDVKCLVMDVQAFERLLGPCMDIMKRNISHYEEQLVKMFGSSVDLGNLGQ
# Sequence of UniProt Q96CD2 (Q96CD2 whole entry, looked up): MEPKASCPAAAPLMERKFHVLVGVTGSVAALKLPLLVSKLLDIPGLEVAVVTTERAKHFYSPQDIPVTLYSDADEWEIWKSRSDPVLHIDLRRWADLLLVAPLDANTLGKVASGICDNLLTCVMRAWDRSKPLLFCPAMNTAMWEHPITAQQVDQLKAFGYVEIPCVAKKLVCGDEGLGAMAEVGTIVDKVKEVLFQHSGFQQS
Target,log2 fold change (lapatinib),log2 fold change (pictilisib),log2 fold change (crizotinib),log2 fold change [1],log2 fold change (duvelisib),log2 fold change (gandotinib),log2 fold change (tozasertib),log2 fold change (doramapimod),log2 fold change (bafetinib),log2 fold change [2],log2 fold change (nilotinib),log2 fold change [3],log2 fold change (dasatinib),log2 fold change [4],log2 fold change [5],log2 fold change (quisinostat),log2 fold change (tipifarnib),log2 fold change [6],log2 fold change [7],log2 fold change [8]
PDCD6IP isoform 2 (UniProt Q8WUM4),0,-0.015,-0.015,0.071,-0.009,-0.09,0.024,-0.008,-0.006,-0.019,-0.018,0.007,-0.042,0.004,0.022,0.002,0.016,-0.001,0.018,0.002
PMS2 (UniProt P54278),0.016,0.021,-0.038,-0.036,0,-0.064,-0.014,-0.038,0.021,0.037,-0.024,-0.021,-0.1,0.039,0.047,-0.011,-0.078,0.043,0,-0.006
PIK3CB (UniProt P42338),-0.007,0.497 (active),-0.068,0.022,0.645 (active),0.096,0.017,-0.006,-0.034,0.012,0.015,0.021,-0.072,0.094,0.055,-0.05,-0.032,0.053,0.015,0.44 (active)
PDCD6IP (UniProt Q8WUM4),-0.006,-0.032,-0.103,-0.106,0.004,-0.012,0.033,0.034,-0.053,0.012,0.059,-0.045,-0.023,-0.006,0.049,0.001,0.06,0,-0.058,-0.032
PPP2CA (UniProt P67775),-0.028,-0.001,0.159,0.051,-0.024,-0.022,-0.116,-0.049,0.053,0.03,-0.009,0.037,0.017,0.009,0.057,0.185,0.024,-0.093,-0.008,0.023
PIR (UniProt O00625),0.017,-0.05,0.019,0.099,-0.035,-0.058,-0.008,-0.021,0.008,-0.006,0.011,-0.011,0.027,0.012,0.023,0.011,0.005,0.02,-0.009,-0.046
PPCDC (UniProt Q96CD2),-0.023,-0.176,0,-0.342 (active),0.062,0.152,0,0.024,0.034,0.19,-0.002,-0.014,-0.06,-0.017,-0.04,-0.015,0.022,0.013,0,0.047
PGPEP1 (UniProt Q9NXJ5),0.023,-0.013,0.011,-0.025,0.057,-0.029,0.03,0.045,-0.013,-0.019,0.018,0.019,-0.067,0.07,0.011,0.041,-0.006,-0.033,-0.03,0.033
PRKAR2A (UniProt P13861),0.036,-0.094,0.013,0.006,-0.025,-0.232 (active),0.015,0.036,-0.026,0.031,-0.036,-0.051,-0.065,-0.016,0.017,0.02,0.025,-0.198,-0.037,-0.011
PRMT8 (UniProt Q9NR22),-0.011,0.004,-0.037,-0.256 (active),0.012,0.071,0.008,-0.001,-0.112,0.168,0.007,-0.021,-0.039,-0.01,-0.023,-0.057,0.036,0.034,-0.023,-0.056
PTPN2 (UniProt P17706),-0.016,-0.01,-0.074,-0.084,-0.042,-0.013,-0.037,-0.012,-0.077,0.071,0,0.026,-0.026,-0.041,0.014,-0.067,-0.001,0.025,0.006,-0.005
PTPN1 (UniProt P18031),-0.022,-0.022,-0.031,-0.042,-0.007,-0.055,0.069,0.059,-0.029,0.062,-0.001,0.019,-0.062,0.007,0.027,-0.051,-0.032,0.039,0.026,0.021
PLEKHA5 isoform 6 (UniProt Q9HAU0),0.003,-0.054,0.006,-0.033,-0.032,0.093,0.002,-0.028,-0.061,0.002,-0.052,0.032,0.006,-0.005,0.021,-0.011,0.009,0.011,-0.008,-0.003
PDE2A (UniProt O00408),0.005,0,0.074,0.05,-0.042,0.138,0.049,-0.057,0.051,0.041,0.021,-0.033,0.042,-0.008,0.035,0.026,0.042,0.006,0.08,-0.184
PUS3 (UniProt Q9BZE2),0.008,-0.085,0.013,0.148,-0.03,-0.234,0.019,-0.087,-0.005,-0.185,-0.019,0.045,-0.063,-0.042,0.145,0.078,-0.007,-0.003,0.023,0.075
POLA1 (UniProt P09884),-0.022,-0.044,-0.03,-0.011,0.009,-0.016,0.003,0.01,-0.057,0.004,-0.022,-0.01,0.011,0.017,0.009,-0.028,-0.001,0.029,0.001,0.008
